Data on 61 molecules can be found in the supplement of paper PMC12582362.

Where a name gives a salt, the structure may show the parent alone. Screen size: about 1,500 compounds; about 30 (2%) showed activity. This is one part of a sample in which actives are shown more often than they occur. Values without a mark were called inactive.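 The calls were made as follows: active = robust z-score below -2; a few such results were not called.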

The test system of the assay is optoTopBP1 Flp-In 293 T-REx (HEK293) cells. As to the kind of experiment: light-induced TopBP1 condensate (nuclear foci) count, plate-normalised robust z-score vs non-control wells; higher = more TopBP1 condensates (negative = condensation inhibitor), active = hit call of the paper. The conditions noted are these: 10 µM; incubation time 2 h.
As to `Nc1nc(=S)c2ncn([C@@H]3O[C@H](CO)[C@@H](O)[C@H]3O)c2[nH]1` [Thioguanosine], the “light-induced TopBP1 condensate (z-score)” value was 1.17. Next, `Cc1ccc(C)c(OCCCC(C)(C)C(=O)O)c1` [Gemfibrozil]: 0.575. Next, `N[C@@H](CCC(=O)N[C@@H](CS)C(=O)NCC(=O)O)C(=O)O` [Glutathione]: 1.35. Next, `OC(CNCC(O)C1CCc2cc(F)ccc2O1)C1CCc2cc(F)ccc2O1` (stereo unspecified) [Nebivolol hydrochloride]: -0.227; `C=CCOc1ccc(CC(=O)O)cc1Cl` [Alclofenac]: 0.0679; `COc1cc(/C=C/C(=O)N2CCN(CC(=O)N3CCCC3)CC2)cc(OC)c1OC` [Cinepazide maleate]: -0.187.

Take `CC[N+](C)(CC)CCOC(=O)C1c2ccccc2Oc2ccccc21` [Methantheline bromide]: the “light-induced TopBP1 condensate (z-score)” value was 0.691.

On to `CC=CC(=O)N(CC)c1ccccc1C` [Crotamiton], for which the “light-induced TopBP1 condensate (z-score)” value is -1.09. Next, `CN(C)CCOC1=Cc2ccccc2Sc2ccc(Cl)cc21` [Zotepine]: 0.612; `Cc1c(Cl)cccc1Nc1ncccc1C(=O)O` [Clonixin Lysinate]: 0.77. Next, `CCCCC1=NC2(CCCC2)C(=O)N1Cc1ccc(-c2ccccc2-c2nnn[nH]2)cc1` [Irbesartan]: -0.971; `CN[C@@H]1[C@@H](O[C@H]2O[C@H](CO)[C@@H](N)[C@H](O)[C@H]2O)OC2C[C@@H](N)[C@@H](O[C@H]3[C@H](O)[C@@H](O)[C@H](N)C[C@@H]3N)OC2[C@@H]1O` (stereo partly specified) [Apramycin]: 0.974. `OC[C@H]1O[C@@H](c2ccc(Cl)c(Cc3ccc(O[C@H]4CCOC4)cc3)c2)[C@H](O)[C@@H](O)[C@@H]1O` [Empagliflozin]: the “light-induced TopBP1 condensate (z-score)” value is 0.47. As to `C=C1C[C@H]2[C@@H]3C=C(C)C4=CC(=O)CC[C@]4(C)[C@H]3CC[C@]2(C)[C@@]1(OC(C)=O)C(C)=O` [Melengestrol acetate], the “light-induced TopBP1 condensate (z-score)” value is -0.246. Next, `CN(c1nccc(=O)[nH]1)C1CCN(c2nc3ccccc3n2Cc2ccc(F)cc2)CC1` [Mizolastine]: -0.786. Consider `NC[C@@H]1O[C@@H](O[C@H]2[C@H](O)[C@@H](O[C@H]3O[C@H](CO)[C@@H](O)[C@H](N)[C@H]3O)[C@H](N)C[C@@H]2N)[C@@H](O)[C@H](O)[C@H]1O` [Kanamycin A sulfate], for which the “light-induced TopBP1 condensate (z-score)” value was 0.0568. Next, `NC[C@H]1O[C@H](O[C@H]2[C@H](O)[C@@H](O[C@H]3O[C@H](CO)[C@@H](O)[C@H](N)[C@H]3O)[C@H](N)C[C@@H]2N)[C@H](N)C[C@@H]1O` [Tobramycin]: -0.114; `CCOc1ccccc1OCCN[C@H](C)Cc1ccc(OC)c(S(N)(=O)=O)c1` [(R)-Tamsulosin hydrochloride]: 0.258; `CCN(CC)CCCC(C)Nc1ccnc2cc(Cl)ccc12` (stereo unspecified) [Chloroquine diphosphate]: -0.187. Turning to `CNC(=O)c1c(I)c(C(=O)NCC(=O)Nc2c(I)c(C(=O)O)c(I)c(C(=O)NCCO)c2I)c(I)c(N(C)C(C)=O)c1I` [Ioxaglic acid], the “light-induced TopBP1 condensate (z-score)” value is 1.43. Next, `CCc1ccc(C(=O)C(C)CN2CCCCC2)cc1` (stereo unspecified) [Eperisone HCl]: 1.18; `CO/N=C(\C(=O)N[C@@H]1C(=O)N2C(C(=O)[O-])=C(C[n+]3ccn4ncccc43)CS[C@H]12)c1nsc(N)n1` [Cefozopran hydrochloride]: 0.96.

As to `O=C(Oc1cccc2cccnc12)c1ccccc1` [Benzoxiquine], the “light-induced TopBP1 condensate (z-score)” value was -0.428.

As to `CC[C@]12CCCN3CCc4c(n(c5ccccc45)[C@@](O)(C(=O)OC)C1)[C@@H]32` [Vincamine], the “light-induced TopBP1 condensate (z-score)” value is -0.735. Next, `CCOCCn1c(N2CCCN(C)CC2)nc2ccccc21` [Emedastine]: -0.971; `CC(=O)OC[C@H]1O[C@@H]([S-])[C@H](OC(C)=O)[C@@H](OC(C)=O)[C@@H]1OC(C)=O.CCP(CC)CC.[Au+]` [Auranofin]: -4.74 (active).

Regarding `COc1cc(NC(C)CCCN)c2ncccc2c1` (stereo unspecified) [Primaquine diphosphate], the “light-induced TopBP1 condensate (z-score)” value is -1.07. Next, `OCCOCCN1CCN(C2=Nc3ccccc3Sc3ccccc32)CC1` [Quetiapine hemifumarate]: 0.443.

For the molecule `Oc1c(Cl)cc(Cl)c2cccnc12` [Chloroxine], the “light-induced TopBP1 condensate (z-score)” value is -0.15. For the molecule `CCN(CCO)CCCC(C)Nc1ccnc2cc(Cl)ccc12` (stereo unspecified) [Hydroxychloroquine sulfate], the “light-induced TopBP1 condensate (z-score)” value was -1.68. Next, `OC(c1cc(C(F)(F)F)nc2c(C(F)(F)F)cccc12)C1CCCCN1` (stereo unspecified) [Mefloquine hydrochloride]: -1.69; `CC(=O)OCC(=O)[C@@]12OC3(CCCC3)O[C@@H]1C[C@H]1[C@@H]3CCC4=CC(=O)C=C[C@]4(C)[C@@]3(F)[C@@H](O)C[C@@]12C` [Amcinonide]: 0.776. Next, `CNCCCC12CCC(c3ccccc31)c1ccccc12` [Maprotiline hydrochloride]: -0.0912; `N=C(N)NCCN1CCCCCCC1` [Guanethidine sulfate]: -0.799; `O=C1[C@H]2CCCC[C@H]2C(=O)N1CCCCN1CCN(c2nsc3ccccc23)CC1` [Perospirone]: -0.904. Next, `CNCCCC1c2ccccc2C=Cc2ccccc21` [Protriptyline hydrochloride]: -2.86 (active); `COc1cccc(CCc2ccccc2OCC(CN(C)C)OC(=O)CCC(=O)O)c1` (stereo unspecified) [Sarpogrelate hydrochloride]: 0.789. As to `CC(C)Nc1cccnc1N1CCN(C(=O)c2cc3cc(NS(C)(=O)=O)ccc3[nH]2)CC1` [Delavirdine], the “light-induced TopBP1 condensate (z-score)” value is 0.915. Next, `Cc1ccc2c(Cl)cc(Cl)c(O)c2n1` [Chlorquinaldol]: -9.09 (active); `Clc1ccc(C(Cn2ccnc2)OCc2csc3c(Cl)cccc23)c(Cl)c1` (stereo unspecified) [Sertaconazole nitrate]: 0.206; `N#Cc1cc(NC(=O)C(=O)O)c(Cl)c(NC(=O)C(=O)O)c1` [Lodoxamide]: 0.686.

As for `CC(C)(C)C(O)/C=C/c1ccc2c(c1)OCO2` (stereo unspecified) [Stiripentol], the “light-induced TopBP1 condensate (z-score)” value was 1.26.

On to `CCCCOC(=O)c1ccccc1Nc1cccc(C(F)(F)F)c1` [Ufenamate], for which the “light-induced TopBP1 condensate (z-score)” value is -0.0275. Next, `CCc1c2c(nc3ccc(OC(=O)N4CCC(N5CCCCC5)CC4)cc13)-c1cc3c(c(=O)n1C2)COC(=O)[C@]3(O)CC` [Irinotecan hydrochloride trihydrate]: 1.07; `Cc1c(Cl)cccc1Nc1ccccc1C(=O)O` [Tolfenamic acid]: -0.245; `Oc1ccc(OCc2ccccc2)cc1` [Monobenzone]: -2.29 (active). Next, `CN[C@@H]1[C@@H](O)[C@@H](O[C@@H]2[C@@H](O)[C@H](O[C@H]3OC(CN)=CC[C@H]3N)[C@@H](N)C[C@H]2N)OC[C@]1(C)O` [Sisomicin sulfate]: 0.652. Next, `CNCCC=C1c2ccccc2C=Cc2ccccc21` [Norcyclobenzaprine]: -0.386; `CC(COc1ccccc1)NN` (stereo unspecified) [Phenoxypropazine dihydrochloride]: 0.724. On to `CCCCC(CC)CNC(=N)NC(=N)NCCCCCCNC(=N)NC(=N)NCC(CC)CCCC` (stereo not drawn) [Alexidine dihydrochloride], for which the “light-induced TopBP1 condensate (z-score)” value is -0.446. Next, `CN1CCC(OC(c2ccccc2)c2ccccc2)CC1` [Diphenylpyraline hydrochloride]: -0.243. Next, `CC(C)NC(=N)NC(=N)Nc1ccc(Cl)cc1` [Proguanil hydrochloride]: -0.256; `CC(C)c1ccc2oc3nc(N)c(C(=O)O)cc3c(=O)c2c1` [Amlexanox]: -0.968; `Cc1nccn1CC1CCc2c(c3ccccc3n2C)C1=O` (stereo unspecified) [Ondansetron Hydrochloride]: 1.05. Next, `CC[C@H]1OC(=O)[C@H](C)[C@@H](O[C@H]2C[C@@](C)(OC)[C@@H](O)[C@H](C)O2)[C@H](C)[C@@H](O[C@@H]2O[C@H](C)C[C@H](N(C)C)[C@H]2O)[C@](C)(O)C[C@@H](C)C(=O)[C@H](C)[C@@H](O)[C@]1(C)O` [Erythromycin]: -0.359. Consider `O=C(O)c1ccccc1Nc1cc(Cl)ccc1C(=O)O` [Lobenzarit disodium], for which the “light-induced TopBP1 condensate (z-score)” value was 0.707. Next, `Cc1nc2ccccc2n1Cc1ccc(Cl)cc1` [Chlormidazole]: -0.19. Next, `CC[C@H]1OC(=O)[C@H](C)[C@@H](O[C@H]2C[C@@](C)(OC)[C@@H](O)[C@H](C)O2)[C@H](C)[C@@H](O[C@@H]2O[C@H](C)C[C@H](N(C)C)[C@H]2O)[C@](C)(O)C[C@@H](C)/C(=N\OCOCCOC)[C@H](C)[C@@H](O)[C@]1(C)O` [Roxithromycin]: 0.222; `CN1C(=O)OC(C)(C)C1=O` [Trimethadione]: 0.285. Take `CC(N)C12CC3CC(CC(C3)C1)C2` (stereo unspecified) [Rimantadine Hydrochloride]: the “light-induced TopBP1 condensate (z-score)” value is -0.685. Next, `O=C1OCCN1/N=C/c1ccc([N+](=O)[O-])o1` [Furazolidone]: -0.718.
